Data reported in PubChem BioAssay (Tox21).
Records with an inconclusive call do not appear. Activity calls are given as the source filed them. Unless noted, the call rests on the fitted dose curve.

Tests used:
[1] = biological target: Peroxisome proliferator-activated receptor delta (Homo sapiens) (UniProt Q03181); assay: qHTS assay to identify small molecule agonists of the peroxisome proliferator-activated receptor delta (PPARd) signaling pathway (AID 743212)
How it was run: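 GeneBLAzer PPARd UAS-bla HEK293H cells (beta-lactamase reporter under UAS control), plated and rested 5 h at 37 C, then exposed to compounds in DMSO at 37 C; LiveBLAzer B/G FRET substrate added, 2 h room temperature, fluorescence read.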

[2] = qHTS assay to identify small molecule antagonists of the peroxisome proliferator-activated receptor delta (PPARd) signaling pathway - cell viability counter screen (AID 743213; active means well fitted curve in the direction sought with a large enough effect in the repeat runs; an effect the other way counts as inactive or inconclusive; further: nearly all actives have a fitted effect of over 50% in size)
How it was run: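 HEK293H cells with the PPARd UAS-bla reporter, co-treated 17 h at 37 C with compounds and L165041 (300 nM final), were lysed with CellTiter-Glo. Luminescence indicated viable cell content.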

[3] = biological target: Peroxisome proliferator-activated receptor delta (Homo sapiens) (UniProt Q03181); assay: qHTS assay to identify small molecule antagonists of the peroxisome proliferator-activated receptor delta (PPARd) signaling pathway (AID 743215; active means well fitted inhibition curve with a large enough effect in the signal ratio in the repeat runs, not every such curve was filed as active; the % refers to the signal ratio;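 further: cells stimulated with agonist L165041 at 300 nM final during compound exposure; series mostly up to about 62 µM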)
How it was run: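 PPARd-bla HEK293H cells (UAS-bla reporter) preincubated 5 h, then given compound plus 300 nM final L165041 agonist for 17 h at 37 C. Beta-lactamase activity read by LiveBLAzer B/G FRET substrate fluorescence after 2 h at room temperature.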

[4] = biological target: Bile acid receptor (Homo sapiens) (UniProt Q96RI1); assay: qHTS assay to identify small molecule agonists of the farnesoid-X-receptor (FXR) signaling pathway (AID 743220; active means well fitted activation curve with a large enough effect in the signal ratio in the repeat runs, not every such curve was filed as active; the % refers to the signal ratio)
Bile acid receptor (Homo sapiens), sequence (Q96RI1 whole entry, looked up): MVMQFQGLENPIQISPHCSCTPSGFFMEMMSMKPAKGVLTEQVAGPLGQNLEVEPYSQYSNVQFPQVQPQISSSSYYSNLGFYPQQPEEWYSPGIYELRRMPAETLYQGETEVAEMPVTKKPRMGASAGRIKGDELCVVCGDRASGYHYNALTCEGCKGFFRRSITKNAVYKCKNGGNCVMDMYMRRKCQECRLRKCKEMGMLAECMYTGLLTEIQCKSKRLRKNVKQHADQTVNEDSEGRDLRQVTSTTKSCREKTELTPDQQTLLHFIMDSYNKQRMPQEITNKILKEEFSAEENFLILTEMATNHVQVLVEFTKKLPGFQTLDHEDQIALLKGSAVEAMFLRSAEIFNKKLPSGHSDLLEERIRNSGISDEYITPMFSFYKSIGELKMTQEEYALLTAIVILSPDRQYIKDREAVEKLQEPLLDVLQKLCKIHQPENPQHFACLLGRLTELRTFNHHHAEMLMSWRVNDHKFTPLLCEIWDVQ
How it was run: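 Beta-lactamase reporter under UAS control in GeneBLAzer FXR HEK 293T cells (5000/well) measured with LiveBLAzer FRET substrate after 2 h at room temperature. Compound exposure lasted 16 h at 37C.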

[5] = qHTS assay to identify small molecule antagonists of the farnesoid-X-receptor (FXR) signaling pathway - cell viability counter screen (AID 743221; active means well fitted cell-killing curve with a large enough effect in the repeat runs, not every such curve was filed as active; further: nearly all actives have a fitted effect of over 50% in size)
How it was run: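 Quantitative HTS of the Tox21 10K library run in parallel with the beta-lactamase reporter read. HEK 293T cells carrying a UAS-driven bla reporter got compound and 50 uM CDCA (final) for 16 h; ATP-based luminescence followed.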

[6] = biological target: Vitamin D3 receptor (Homo sapiens) (UniProt P11473); assay: qHTS assay to identify small molecule agonists of the vitamin D receptor (VDR) signaling pathway (AID 743222)
Vitamin D3 receptor (Homo sapiens), sequence (P11473 whole entry, looked up): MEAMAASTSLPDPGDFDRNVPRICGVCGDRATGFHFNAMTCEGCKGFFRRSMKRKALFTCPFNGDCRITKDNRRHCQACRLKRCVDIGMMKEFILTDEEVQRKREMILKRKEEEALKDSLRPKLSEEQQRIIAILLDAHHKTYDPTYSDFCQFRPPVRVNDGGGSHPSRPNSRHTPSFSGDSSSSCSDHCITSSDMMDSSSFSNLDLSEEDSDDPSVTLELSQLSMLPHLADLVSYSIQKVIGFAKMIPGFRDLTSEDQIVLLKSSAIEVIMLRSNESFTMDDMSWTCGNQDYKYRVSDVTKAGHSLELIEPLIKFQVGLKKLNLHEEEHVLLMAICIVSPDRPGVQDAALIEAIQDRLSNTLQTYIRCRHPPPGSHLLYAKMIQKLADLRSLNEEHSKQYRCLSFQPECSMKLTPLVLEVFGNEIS
How it was run: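 VDR-bla cells plated 4 h at 37 C, then exposed to compounds for 16 h at 37 C. Beta-lactamase reporter activity measured by fluorescence after 2 h room-temperature loading with LiveBLAzer B/G FRET substrate.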

[7] = qHTS assay to identify small molecule agonists of the vitamin D receptor (VDR) signaling pathway - cell viability counter screen (AID 743224; active means well fitted curve in the direction sought with a large enough effect in the repeat runs; an effect the other way counts as inactive or inconclusive; further: series mostly up to about 63 µM; nearly all actives have a fitted effect of over 50% in size)
How it was run: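 VDR-bla cells, 4 h after plating, exposed to compounds for 16 h at 37C; viability then read in the same wells as CellTiter-Glo luminescence after 30 min at room temperature, following the bla FRET read.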

[8] = qHTS assay to identify small molecule antagonists of the vitamin D receptor (VDR) signaling pathway - cell viability counter screen (AID 743225; active means well fitted curve in the direction sought with a large enough effect in the repeat runs; an effect the other way counts as inactive or inconclusive; further: nearly all actives have a fitted effect of over 50% in size)
How it was run: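 Cells (VDR-UAS-bla HEK 293T) are plated, rested 4 h at 37C, dosed with compound and 3 nM final 1-alpha,25-dihydroxy vitamin D3, and incubated 16 h. Viability is taken from CellTiter-Glo luminescence in the reporter wells.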

[9] = qHTS assay to identify small molecule agonists of the NFkB signaling pathway (AID 1159509; active means well fitted curve in the direction sought with a large enough effect in the signal ratio in the repeat runs, not every such curve was filed as active; the % refers to the signal ratio; further: series mostly up to about 61 µM)
How it was run: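 After overnight attachment, reporter cells received test compounds, DMSO or positive controls and were incubated 5 hr at 37 C. FRET substrate was then added for 1.5 hr at room temperature before dual-emission fluorescence reading.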

[10] = qHTS assay to identify small molecule agonists of the NFkB signaling pathway - cell viability counter screen (AID 1159515); further: series mostly up to about 61 µM; nearly all actives have a fitted effect of over 55% in size
How it was run: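 NFkB-bla ME-180 cells, 2,000/well, plated overnight at 37 C; compound added for 5 hr at 37 C. Viability read in the same wells as the bla reporter, by CellTiter-Glo luminescence after 30 min at room temperature.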

[11] = qHTS assay to identify small molecule agonists of the endoplasmic reticulum stress response signaling pathway (AID 1159516; active means well fitted activation curve with a large enough effect in the signal ratio in the repeat runs, not every such curve was filed as active; the % refers to the signal ratio)
How it was run: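 CellSensor ESRE-bla HeLa cells, 1,500 per well, plated overnight, then exposed to compounds for 5 hr at 37 C. Beta-lactamase reporter read with LiveBLAzer B/G FRET substrate after 2 hr at room temperature, 405 nm excitation, 460 and 530 nm emission.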

[12] = qHTS assay to identify small molecule agonists of the endoplasmic reticulum stress response signaling pathway - cell viability counter screen (AID 1159517)
How it was run: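 Luminescence readout: CellTiter-Glo, 30 min RT, same wells as the ESRE-bla reporter read. HeLa ESRE-bla, 1,500 cells/well, o/n 37 C; cpd 5 hr 37 C/5% CO2.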

[13] = qHTS assay to identify small molecule agonists of the AP-1 signaling pathway - cell viability counter screen (AID 1159525); further: nearly all actives have a fitted effect of over 55% in size
How it was run: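 ME-180 AP-1-bla, 2500 cells/well, Opti-MEM + 0.5% dialyzed FBS; overnight 37 °C; cpd 15-pt titration, 5 h 37 °C; CellTiter-Glo 30 min RT; luminescence read; normalised to TOAB and DMSO controls.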

[14] = qHTS assay to identify small molecule agonists of the AP-1 signaling pathway (AID 1159526)
[15] = biological target: Retinoic acid receptor RXR-alpha (Homo sapiens) (UniProt P19793); assay: qHTS assay to identify small molecule agonists of the RXR signaling pathway (AID 1159527); further: nearly all actives have a fitted effect of over 35% in size
Retinoic acid receptor RXR-alpha (Homo sapiens), sequence (P19793 whole entry, looked up): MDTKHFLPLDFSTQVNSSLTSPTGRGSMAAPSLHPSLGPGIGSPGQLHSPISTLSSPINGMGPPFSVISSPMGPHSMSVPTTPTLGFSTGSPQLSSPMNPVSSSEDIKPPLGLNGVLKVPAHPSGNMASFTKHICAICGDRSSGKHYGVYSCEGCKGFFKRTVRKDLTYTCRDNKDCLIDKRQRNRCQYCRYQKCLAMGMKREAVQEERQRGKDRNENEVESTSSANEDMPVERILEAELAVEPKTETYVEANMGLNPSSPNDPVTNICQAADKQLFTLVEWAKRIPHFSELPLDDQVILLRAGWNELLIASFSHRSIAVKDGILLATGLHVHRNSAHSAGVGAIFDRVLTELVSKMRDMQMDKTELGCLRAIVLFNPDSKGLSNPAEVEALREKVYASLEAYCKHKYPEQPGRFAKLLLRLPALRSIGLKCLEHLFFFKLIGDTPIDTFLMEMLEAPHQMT
How it was run: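 qHTS of the Tox21 10K library in GeneBLAzer RXR-alpha HEK 293T cells carrying a beta-lactamase reporter […]; 16 hr treatment, 9-cis retinoic acid as agonist control, FRET read-out.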

[16] = qHTS assay to identify small molecule agonists of the farnesoid-X-receptor (FXR) signaling pathway - cell viability counter screen (AID 743218; active means well fitted curve in the direction sought with a large enough effect in the repeat runs; an effect the other way counts as inactive or inconclusive; further: nearly all actives have a fitted effect of over 45% in size)
How it was run: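 FXR-UAS-bla HEK 293T cells exposed to compounds for 16 h at 37C. Cytotoxicity read in the same wells by CellTiter-Glo luminescence after 30 min at room temperature, following the beta-lactamase FRET read.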

[17] = biological target: Vitamin D3 receptor (Homo sapiens) (UniProt P11473); assay: qHTS assay to identify small molecule antagonists of the vitamin D receptor (VDR) signaling pathway (AID 743223; active means well fitted inhibition curve with a large enough effect in the signal ratio in the repeat runs, not every such curve was filed as active; the % refers to the signal ratio)
How it was run: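 Fluorescence from LiveBLAzer B/G FRET substrate, read after 2 h at room temperature, reflects beta-lactamase reporter activity in VDR-bla cells treated 16 h at 37C with compounds and agonist 1alpha,25-dihydroxyvitamin D3 (3 nM final).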

[18] = biological target: Nuclear receptor ROR-gamma (Homo sapiens) (UniProt P51449); assay: qHTS assay to identify small molecule antagonists of the retinoid-related orphan receptor gamma (ROR-gamma) signaling pathway (AID 1159521; active means well fitted curve in the direction sought with a large enough effect in the repeat runs; an effect the other way counts as inactive or inconclusive)
How it was run: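 RORγ antagonism is scored from reduced reporter luminescence in Tet-on CHO cells. Induction used 1 uM final doxycycline hyclate for 16 h at 37 C, following a 2 h compound exposure.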

[19] = qHTS assay to identify small molecule antagonists of the retinoid-related orphan receptor gamma (ROR-gamma) signaling pathway - cell viability counter screen (AID 1159520; active means well fitted curve in the direction sought with a large enough effect in the repeat runs; an effect the other way counts as inactive or inconclusive; further: nearly all actives have a fitted effect of over 50% in size)
How it was run: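 Tet-on ROR gamma CHO cells (1,000/well) were plated 4 hr, given compounds in DMSO for 2 hr at 37 C, then induced with 1 uM final doxycycline for 16 hr. Viability was read as ATP by CellTiter-Glo luminescence after 30 min.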

[20] = biological target: Bile acid receptor (Homo sapiens) (UniProt Q96RI1); assay: qHTS assay to identify small molecule antagonists of the farnesoid-X-receptor (FXR) signaling pathway (AID 743217; active means well fitted inhibition curve with a large enough effect in the signal ratio in the repeat runs, not every such curve was filed as active; the % refers to the signal ratio)
How it was run: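 FXR-UAS-bla HEK 293T cells (beta-lactamase reporter) given compound plus chenodeoxycholic acid (50 uM final), 16 h at 37C. LiveBLAzer B/G FRET substrate added for 2 h at room temperature; fluorescence read.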

Measured: Potency

Peroxisome proliferator-activated receptor delta (Homo sapiens), sequence (Q03181 whole entry, looked up): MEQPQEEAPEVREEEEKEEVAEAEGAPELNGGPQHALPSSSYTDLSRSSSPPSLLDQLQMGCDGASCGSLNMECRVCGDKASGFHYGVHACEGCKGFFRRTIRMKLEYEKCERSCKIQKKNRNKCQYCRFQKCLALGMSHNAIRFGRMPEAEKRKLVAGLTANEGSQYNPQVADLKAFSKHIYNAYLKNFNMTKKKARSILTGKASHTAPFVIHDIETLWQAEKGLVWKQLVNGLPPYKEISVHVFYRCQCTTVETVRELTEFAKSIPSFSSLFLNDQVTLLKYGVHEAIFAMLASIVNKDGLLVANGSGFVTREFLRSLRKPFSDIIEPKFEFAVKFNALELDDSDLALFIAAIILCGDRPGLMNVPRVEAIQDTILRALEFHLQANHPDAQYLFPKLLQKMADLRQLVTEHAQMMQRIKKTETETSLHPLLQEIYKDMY

O=C1OC(=O)C2C1C1(Cl)C(Cl)=C(Cl)C2(Cl)C1(Cl)Cl (configuration not stated)
not listed: [16] | [17] | [18] | [19] | [20]
inactive: all other assays above

CCOP(=O)(N=C1SCCS1)OCC
not listed: [4] | [6] | [17] | [18] | [19] | [20]
inactive: all other assays above

Cc1ncsc1CCCl
not listed: [2] | [3] | [4] | [19] | [20]
inactive: all other assays above

COc1cc(OC)nc(Oc2cccc(Oc3nc(OC)cc(OC)n3)c2C(=O)O)n1
not listed: [2] | [6] | [7] | [8] | [18] | [19] | [20]
inactive: all other assays above

CCC#N
not listed: [1] | [3] | [6] | [15] | [16] | [18] | [20]
inactive: all other assays above

CC1COC2(c3ccccc3Cl)c3cc(Cl)ccc3NC(=O)CN12 (configuration not stated)
not listed: [1] | [4] | [14] | [18] | [20]
inactive: all other assays above

CCN(CC)CCOC(=O)C(C)(c1ccccc1)c1ccccc1
not listed: [4] | [6] | [16] | [17] | [18] | [19] | [20]
inactive: all other assays above

CC(C)CC#N
not listed: [1] | [2] | [7] | [15] | [19]
inactive: all other assays above

OC(c1ccccc1)(c1ccccc1)C1CCNCC1
not listed: [1] | [3] | [6] | [17] | [18] | [19]
inactive: all other assays above
